Measurements taken from PubChem BioAssay.
The source made the active and inactive calls.

What was measured:
[1] = system: Human papillomavirus type 1a protein E7 (residues 44-93); assay: HPV1a E7 fragment binders on microarrays, primary screen, biochemical, small-molecule microarray, residues 44-93, 635 nm fluorescence (AID 1108); conditions: small-molecule microarray binding, fluorescence 635 nm; higher = more signal;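 note: E7 fragment applied at 1 µg/mL in TBST for 1 h at 4 C; score combines spot fluorescence with its signal to noise ratio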
[2] = modulators of HCV replicon luciferase signal, primary screen, HCV replication inhibitor project, Huh7 cells, luciferase reporter (AID 1109); conditions: 48 h, higher = more signal;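 note: huh7 hepatoma cells harbouring a luciferase neomycin HCV replicon reporter; luciferase luminescence as measure of HCV replicon replication; test concentration not given here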
[3] = target: Left-right determination factor 2 (Homo sapiens) (UniProt O00292); assay: LEFTY2 binders on small-molecule microarrays, primary screen, biochemical, small-molecule microarray, 635 nm fluorescence scan (AID 1110); conditions: LEFTY2 binding, higher = more signal
[4] = target: Calmodulin-1 (Homo sapiens) (UniProt P0DP23); assay: CALM1 binders on microarrays, EGTA buffer, profiling panel, biochemical, small-molecule microarray, Cy5-labelled CALM1 (AID 1111); conditions: Cy5-CALM1 binding fluorescence, higher = more signal;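 note: labelled calmodulin applied in Tris saline Tween buffer holding calcium plus EGTA and DTT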
[5] = target: Calmodulin-1 (Homo sapiens) (UniProt P0DP23); assay: calcium-bound CALM1 binders on microarrays, profiling panel, artefact control for SMM control-protein annotation, biochemical, small-molecule microarray, Cy5-labelled CALM1, plus calcium (AID 1112); conditions: Cy5-CALM1 binding fluorescence, higher = more signal;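 note: score merges spot fluorescence with signal to noise from triplicate slides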
[6] = small-molecule microarray binders of probe aWnt5a, primary screen, biochemical, biotinylated probe, 635/667 nm fluorescence (AID 1113); conditions: higher = more signal;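 note: score merges 667 nm fluorescence intensity with signal-to-noise per printed feature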
[7] = small-molecule microarray binders of probe aShh, primary screen, biochemical, biotinylated probe, 635/667 nm fluorescence (AID 1114); conditions: higher = more signal;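 note: probe is biotin-labelled aShh protein from a stem cell growth factor screen; measures binding of labelled protein to compounds printed on the slide; score merges feature fluorescence at 667 nm with signal-to-noise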
[8] = small-molecule microarray binders of probe aNog, primary screen, biochemical, biotinylated probe, 635/667 nm fluorescence (AID 1115); conditions: higher = more signal;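 note: probe is biotinylated aNog protein used at 0.15 µg/mL for 1 h at 4 C; z-score combines 667 nm fluorescence of each spot with its signal to noise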
[9] = target: Torsin-1A-interacting protein 1 (Homo sapiens) (UniProt Q5JTV8); assay: LAP1 binders from COS7 cell lysate, primary screen, small-molecule microarray, 635/667 nm fluorescence (AID 1116); conditions: COS7-hLAP1 lysate binding, 635 nm fluorescence, higher = more signal
[10] = target: Alpha-bungarotoxin (Bungarus multicinctus) (UniProt P60615); assay: alpha-bungarotoxin binders on microarray, profiling panel, artefact control for SMM control protein annotation, biochemical, small-molecule microarray, Alexa647 label, 635/667 nm fluorescence (AID 1117); conditions: alpha-BTX-A647 binding fluorescence, higher = more signal
[11] = target: Albumin (Bos taurus) (UniProt P02769); assay: bovine serum albumin binders on microarray, profiling panel, artefact control for SMM control protein annotation, biochemical, small-molecule microarray, Alexa647 label, 635/667 nm fluorescence (AID 1118); conditions: BSA-A647 binding, fluorescence 635 nm, higher = more signal;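 note: score merges 667 nm emission intensity and signal-to-noise per printed compound spot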
[12] = small-molecule microarray binders of probe aXIP, primary screen, biochemical, NeuroSMM set, 635/667 nm fluorescence (AID 1119); conditions: higher = more signal, called active from +8 up or from −8 down;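 note: probe is the protein aXip251-270 applied at 1 µg/mL to compound-printed slides; binding of probe to printed compounds measured as 667 nm fluorescence plus signal to noise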
[13] = small-molecule binders of probe aNOTCH3, primary screen, biochemical, small-molecule microarray, 635/667 nm fluorescence (AID 1120); conditions: higher = more signal;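 note: probe is a biotin-tagged antibody raised against NOTCH3 rather than NOTCH3 protein; score merges spot fluorescence near 667 nm with spot signal to noise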
[14] = small-molecule binders of probe aNOTCH2, primary screen, biochemical, small-molecule microarray, 635/667 nm fluorescence (AID 1121); conditions: higher = more signal;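 note: score merges feature fluorescence read at 667 nm with its signal to noise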
[15] = target: Carbonic anhydrase 2 (Homo sapiens) (UniProt P00918); assay: CAII small-molecule binders, profiling panel, biochemical, small-molecule microarray, Alexa647-labelled CAII (AID 1122); conditions: CAII-A647 binding fluorescence, higher = more signal
[16] = COS7 lysate on small-molecule microarray, probe aHis, 635 nm (AID 1123); conditions: COS7 cell lysate, fluorescence, higher = more signal;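 note: z-score combines 667nm fluorescence intensity with signal-to-noise per printed compound spot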
[17] = compound binding in COS7 lysate, probe aLAP1, primary screen, cell lysate, small-molecule microarray (AID 1124); conditions: probe aLAP1, fluorescence, higher = more signal;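 note: lysate comes from COS7 cells expressing LAP1 and is applied at 0.3 µg/mL; score merges spot fluorescence near 667 nm with signal-to-noise over triplicate slides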
[18] = system: Sam68 (KHDRBS1); assay: Sam68 small-molecule binders, primary screen, biochemical, small-molecule microarray, 635 nm fluorescence (AID 1125); conditions: small-molecule microarray binding, higher = more signal;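 note: score merges 667 nm channel intensity with signal to noise over triplicate slides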
[19] = system: Chordin-like protein 2 (CHRDL2); assay: CHRDL2 small-molecule binders, primary screen, biochemical, small-molecule microarray, 635 nm fluorescence (AID 1126); conditions: small-molecule microarray binding, fluorescence 635 nm; higher = more signal;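 note: printed compound slides probed with Chrdl2 protein at 4 µg/mL for 1 h at 4 C; score merges 667 nm emission intensity with signal to noise over three replicate slides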
[20] = target: Concanavalin-A (Canavalia ensiformis) (UniProt P02866); assay: ConA small-molecule binders, primary screen, artefact control for SMM control protein annotation, biochemical, small-molecule microarray, Alexa647 label, 635 nm (AID 1127); conditions: ConA-A647 binding fluorescence, higher = more signal;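 note: z combines 667 nm emission intensity with signal-to-noise across three replicate slides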
Sequence of Concanavalin-A (Canavalia ensiformis) (P02866 whole entry, looked up): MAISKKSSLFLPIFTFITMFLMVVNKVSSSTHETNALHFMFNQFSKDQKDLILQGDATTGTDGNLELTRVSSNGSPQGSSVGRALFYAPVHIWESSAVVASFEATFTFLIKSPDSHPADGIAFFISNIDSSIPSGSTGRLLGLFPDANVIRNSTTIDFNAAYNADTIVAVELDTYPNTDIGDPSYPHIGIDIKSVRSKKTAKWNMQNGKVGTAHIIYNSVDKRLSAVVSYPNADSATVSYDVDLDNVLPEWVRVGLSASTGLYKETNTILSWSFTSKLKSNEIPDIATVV

Sequence of Torsin-1A-interacting protein 1 (Homo sapiens) (Q5JTV8 whole entry, looked up): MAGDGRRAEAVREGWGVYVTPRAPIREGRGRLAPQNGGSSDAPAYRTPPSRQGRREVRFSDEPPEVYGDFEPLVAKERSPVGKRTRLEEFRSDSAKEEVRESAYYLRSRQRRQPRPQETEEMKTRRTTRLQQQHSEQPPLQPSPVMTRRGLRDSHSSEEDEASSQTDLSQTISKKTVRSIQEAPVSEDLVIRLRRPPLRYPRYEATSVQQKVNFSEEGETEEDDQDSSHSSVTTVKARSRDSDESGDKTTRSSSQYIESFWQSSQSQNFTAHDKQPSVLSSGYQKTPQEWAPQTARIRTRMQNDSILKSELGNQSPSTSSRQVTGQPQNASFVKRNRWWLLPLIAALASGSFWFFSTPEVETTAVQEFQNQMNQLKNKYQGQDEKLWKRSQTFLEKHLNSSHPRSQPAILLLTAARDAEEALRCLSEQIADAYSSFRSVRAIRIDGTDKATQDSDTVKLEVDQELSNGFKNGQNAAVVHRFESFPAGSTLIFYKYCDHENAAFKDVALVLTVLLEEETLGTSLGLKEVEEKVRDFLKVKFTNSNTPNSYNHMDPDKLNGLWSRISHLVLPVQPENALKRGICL
Sequence of Albumin (Bos taurus) (P02769 whole entry, looked up): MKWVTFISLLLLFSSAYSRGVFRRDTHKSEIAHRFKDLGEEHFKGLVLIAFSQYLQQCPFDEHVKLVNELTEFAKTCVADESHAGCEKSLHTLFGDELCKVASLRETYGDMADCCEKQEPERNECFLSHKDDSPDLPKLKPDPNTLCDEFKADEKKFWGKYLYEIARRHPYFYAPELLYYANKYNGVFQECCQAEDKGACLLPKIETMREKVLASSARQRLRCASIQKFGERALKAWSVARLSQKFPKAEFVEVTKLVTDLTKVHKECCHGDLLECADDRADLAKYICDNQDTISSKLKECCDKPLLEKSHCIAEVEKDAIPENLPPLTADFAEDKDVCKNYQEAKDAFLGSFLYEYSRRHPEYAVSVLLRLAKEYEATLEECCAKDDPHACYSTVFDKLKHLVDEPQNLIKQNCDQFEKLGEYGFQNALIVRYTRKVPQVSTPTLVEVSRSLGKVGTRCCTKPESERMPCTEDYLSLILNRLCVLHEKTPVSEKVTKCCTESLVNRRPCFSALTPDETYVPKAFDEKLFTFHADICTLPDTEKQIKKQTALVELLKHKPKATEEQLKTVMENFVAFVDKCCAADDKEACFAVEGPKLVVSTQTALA
Sequence of Left-right determination factor 2 (Homo sapiens) (O00292 whole entry, looked up): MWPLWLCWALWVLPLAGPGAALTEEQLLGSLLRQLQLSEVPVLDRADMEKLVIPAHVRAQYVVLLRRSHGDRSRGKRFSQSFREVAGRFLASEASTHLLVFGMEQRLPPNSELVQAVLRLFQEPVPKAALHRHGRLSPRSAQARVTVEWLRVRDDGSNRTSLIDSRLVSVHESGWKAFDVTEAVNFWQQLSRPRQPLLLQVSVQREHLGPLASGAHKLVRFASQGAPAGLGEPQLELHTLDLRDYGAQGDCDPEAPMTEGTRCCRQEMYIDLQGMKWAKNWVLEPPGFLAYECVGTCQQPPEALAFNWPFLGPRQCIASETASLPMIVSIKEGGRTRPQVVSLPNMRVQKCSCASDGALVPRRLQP
Sequence of Alpha-bungarotoxin (Bungarus multicinctus) (P60615 whole entry, looked up): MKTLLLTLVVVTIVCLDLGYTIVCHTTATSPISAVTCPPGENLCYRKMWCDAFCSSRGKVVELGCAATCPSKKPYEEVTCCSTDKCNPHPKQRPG

Row | Structure (SMILES) | composite z-score [1] | z-score [2] | composite z-score [3] | composite z-score [4] | composite z-score [5] | composite z-score [6] | composite z-score [7] | composite z-score [8] | composite z-score [9] | composite z-score [10] | composite z-score [11] | composite Z-score [12] | composite z-score [13] | composite z-score [14] | composite z-score [15] | composite z-score [16] | composite z-score [17] | composite z-score [18] | composite z-score [19] | composite z-score [20]
1 | O=C(NC1CC1)[C@@H]1c2ccccc2C(=O)N(Cc2ccccc2)[C@H]1c1ccc(CO)cc1 | 0.511 | -0.89 | -1.25 | -0.564 | -0.648 | -0.148 | 0.0099 | 0.368 | 0.835 | 0.406 | 0.0082 | 0.081 (inactive) | -0.272 | -0.127 | 0.698 | 2.72 | 1.36 | 0.372 | -0.346 | 0.38
2 | CCCC[C@@H]1C[C@H]1[C@@H](NC(=O)c1ccccc1)c1ccc(Cl)cc1 | -1.15 | -1.65 | -1.86 | 0.014 | 1.42 | -0.247 | -0.209 | 0.253 | 1.23 | -1.51 | -0.413 | 0.0169 (inactive) | -0.414 | -0.179 | -0.527 | 0.847 | -0.905 | -1.35 | -2.74 | -1.6
3 | CCCCN1CC=CC23O[C@@H]4C=CCOC(=O)[C@@H]4[C@H]2C(=O)N(CCCO)[C@@H]3C1=O (stereo not given in full) | 0.409 | -0.352 | -0.997 | -0.125 | 0.423 | -0.202 | -0.138 | -0.168 | -0.363 | -1.34 | 0.335 | 0.064 (inactive) | -0.321 | -0.179 | 0.868 | 0.726 | 0.95 | 0.237 | -0.565 | -0.926
4 | C=C1C2CC3C(=C4C(CO[C@@H]4[C@H]4CCCN4S(=O)(=O)c4ccccc4[N+](=O)[O-])C4C(=O)N(C)C(=O)C34)CC2C(=O)N1C (stereo not given in full) | -1.04 | -0.979 | 0.0437 | -0.0741 | -0.0942 | -0.152 | -0.0769 | 0.0473 | 0.231 | 0.26 | 0.873 | 0.79 (inactive) | 0.0897 | -0.078 | 0.155 | 0.5 | -0.0918 | -0.184 | 0.0301 | 0.131
5 | NCCCCCCNC(=O)[C@@H]1C[C@@H]2C(=O)N3CCC[C@H]3C(=O)N2[C@@H]1c1ccc(O)cc1 | 1.31 | 0.808 | 1.31 | 0.718 | 0.683 | 0.0049 | 0.0328 | -0.157 | 0.557 | 0.705 | 0.654 | -0.259 (inactive) | -0.0647 | -0.182 | 0.291 | 1.32 | 0.81 | 1.25 | 0.417 | 1.15
6 | C[C@H]1C2=C3C(CC[C@H]4C(OCc5ccc(F)cc5C(F)(F)F)OC[C@](C)([C@@H]34)N(C(=O)OC(C)(C)C)C2)C2COC(=O)OCC21 (stereo not given in full) | 1.35 | -1.84 | -0.431 | 2.39 | 1.06 | 0.0232 | 0.26 | -0.701 | 0.908 | 0.771 | 0.963 | -0.0452 (inactive) | 0.242 | 0.183 | 0.754 | 2.93 | 0.399 | 1.31 | -1.67 | 1.1
7 | CCCc1cccc(=O)o1 | 0.364 | -0.672 | 0.427 | 0.0369 | -0.116 | 0.0037 | 0.0723 | 0.0638 | 0.898 | 0.696 | 0.387 | -0.75 (inactive) | -0.0665 | -0.127 | 0.43 | 0.897 | 0.359 | 0.699 | 0.221 | 0.828
8 | COC(=O)[C@@]1(Cc2ccc(OC)cc2)[C@H]2c3cc(C(=O)N(C)C)n(Cc4ccccc4)c3C[C@H]2CN1C(=O)c1ccccc1 | 1.34 | -1.66 | -0.367 | 1.63 | 1.03 | -0.0681 | -0.12 | -0.759 | -0.681 | 0.187 | 0.864 | -0.96 (inactive) | 0.0372 | -0.0505 | 0.366 | 1.86 | 0.421 | 0.92 | -0.393 | 0.435
9 | O=C1O[C@@H](c2ccccc2)[C@@H](c2ccccc2)N2[C@@H](c3ccc(O)cc3)[C@]3(C(=O)Nc4ccc(C#CCCO)cc43)[C@@H](C(=O)Nc3nc4ccccc4s3)[C@H]12 | 1.23 | -0.0469 | 0.173 | 0.289 | -0.331 | -0.0405 | 0.108 | 0.128 | 1.2 | 1.66 | 0.827 | -0.0011 (inactive) | -0.0265 | -0.115 | 0.507 | 0.999 | 0.887 | 1.29 | -0.0623 | 0.616
10 | C=CCOC(=O)[C@H]1[C@@H]2C(=O)O[C@@H](c3ccccc3)[C@@H](c3ccccc3)N2[C@@H](c2ccc(OCCOC(=O)[C@H]3C[C@H]4C(=O)N[C@@H](CCCC[N+](C)(C)C)C(=O)N4[C@H]3c3cccc(OCCO)c3)cc2)[C@]12C(=O)Nc1ccc(I)cc12 | 0.62 | -1.38 | 0.73 | 0.727 | 0.119 | -0.0721 | -0.138 | 0.0051 | 0.62 | 0.113 | -0.0737 | 0.197 (inactive) | -0.208 | -0.161 | 0.108 | 0.365 | 0.072 | 0.489 | 0.578 | 1.13
11 | CC(=O)N1Cc2ccccc2C[C@]2(N=C(c3ccc(OCCCO)cc3)O[C@@H]2c2ccccc2)C1=O | 1.1 | -1.56 | 0.179 | 1.01 | 0.446 | -0.13 | 0.163 | 0.682 | 1.78 | 1.64 | -0.569 | 0.581 (inactive) | 0.0242 | -0.0424 | 0.552 | 2.87 | 0.451 | 1.3 | 0.15 | 1.13
